The list is not random: actives were taken first. Their share in the collection is about 3.3%.
SIRT5 inh: SIRT5 desuccinylase inhibitors, primary screen, biochemical, fluorescence imaging, single point, set 5; NAD-dependent protein deacylase sirtuin-5, mitochondrial (Homo sapiens), Q9NXA8; Purified SirT5, succinyl-peptide AMC, trypsin-coupled fluorescence; inhibition, % at 15 µM; 330,000 compounds, 1.1% hits; in the data active = inhibition above about 15%
Target sequence (Q9NXA8 whole entry, looked up): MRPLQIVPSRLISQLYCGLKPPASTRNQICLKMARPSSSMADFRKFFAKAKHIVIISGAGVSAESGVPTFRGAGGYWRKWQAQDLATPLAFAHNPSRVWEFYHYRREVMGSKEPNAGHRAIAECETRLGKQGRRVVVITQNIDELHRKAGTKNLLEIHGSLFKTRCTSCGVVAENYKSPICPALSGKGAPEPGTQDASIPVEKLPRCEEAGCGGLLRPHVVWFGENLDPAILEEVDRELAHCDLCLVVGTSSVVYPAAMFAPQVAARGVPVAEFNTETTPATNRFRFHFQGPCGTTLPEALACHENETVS
Casp6 inh: human caspase-6 inhibitors, primary screen, biochemical, VEID-R110 fluorescence, single point, set 2; P55212; purified caspase-6, Z-VEID-R110 cleavage fluorescence; inhibition, % at 12.5 µM; 350,000 compounds, 0.53% hits; AID 686996, 2013;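 active = mean inhibition across replicates at least about 35%, with every replicate also reaching that limit, limit read from the data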;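 note: 0% = median of neutral control wells and 100% = no fluorescence left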
Target sequence (P55212 24-179 limits assumed): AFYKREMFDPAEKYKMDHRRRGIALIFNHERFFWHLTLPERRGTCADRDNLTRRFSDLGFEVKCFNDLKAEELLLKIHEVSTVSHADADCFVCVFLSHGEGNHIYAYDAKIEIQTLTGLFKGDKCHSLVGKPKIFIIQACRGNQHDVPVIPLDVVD
Target sequence (P55212 194-293 limits assumed): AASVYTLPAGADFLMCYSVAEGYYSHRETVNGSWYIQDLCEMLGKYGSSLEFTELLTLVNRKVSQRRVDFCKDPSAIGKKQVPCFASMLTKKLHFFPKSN
INS-1E GSIS act: GLuc luminescence reporter in INS-1E cells, primary screen for activators of glucose-dependent secretion of insulin | activation, % at 16.6 µM | 370,000 compounds, 0.61% hits | INS-1E GLuc reporter insulin secretion, 2-3 h;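 active = lowest replicate activation of at least 40%, so every replicate reaches that level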;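 note: 0% = median of neutral control wells and 100% = median of IBMX positive control wells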
ERAP1 inh: human ERAP1 aminopeptidase inhibitors, primary screen, biochemical, single point, plate reader | Endoplasmic reticulum aminopeptidase 1 (Homo sapiens), Q9NZ08 | recombinant ERAP1, Leu-AMC fluorescence, 60 min | inhibition, % at 10.7 µM | 340,000 compounds, 0.15% hits | AID 652197, 2013;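 active = mean replicate inhibition of at least 30%, or all replicates individually reaching that 30% level; inactive = mean below 30% and not every replicate reaching it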;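 note: 0% = neutral control wells and 100% = L-leucinethiol positive control wells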
FGF22 binding: binders of human FGF22 protein, primary screen, FGF22 synaptogenesis inhibitor project, biophysical, thermal shift, single point; Fibroblast growth factor 22 (Homo sapiens), Q9HCT0; recombinant FGF22 thermal shift, SYPRO orange fluorescence; percent of sucrose octasulfate shift, DMSO zero; activity (Tm shift, normalised), % at 9.99 µM; 340,000 compounds, 1.5% hits; AID 651658, 2012;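 active = mean Tm shift, scaled 0 neutral to 100 positive control, at about 1.3% or above, every replicate too, limit read from the data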
Active calls of the source: *; . = no result shown; ! = repeats disagree.

SMILES | SIRT5 inh | Casp6 inh | INS-1E GSIS act | ERAP1 inh | FGF22 binding
Cc1cccc(C(C)C)c1NC(=O)CN(C)Cc1cccc(F)c1 | -2.8 | -5.8 | -6.3 | -0.5 | 43.5*
O=C(c1ccccn1)N1CC2(C1)[C@H](c1ccccc1)[C@H](CO)N2Cc1ccc(Cl)cc1 | 2.9 | 0.5 | -10.3 | -0.9 | 0.2
CC(=O)c1ccc(NC(=O)c2cc(Cl)nc3ccccc23)cc1 | -1.2 | -5.9 | 8.1 | 1.5 | 43.4*
O=C(C1CCOCC1)N1CC(=O)N2[C@H](CO)[C@@H](c3ccc(C#CCc4ccccc4)cc3)[C@H]2C1 | 16.5* | 0.8 | 20.4 | -2.2 | .
CCC(C)(C)NC(=O)CN(C(=O)c1csnn1)c1cccc2c1CCCC2 | . | 1.3 | -11.6 | . | 1.1
Cc1nc(N)c(C#N)c(-c2cccnc2)c1C | . | . | 48.3* | . | .
Cc1noc(C)c1NC(=O)N(C)C[C@@H]1OCCCC[C@H](C)Oc2ccc(NC(=O)NC3CCCCC3)cc2C(=O)N([C@@H](C)CO)C[C@H]1C | -4.2 | 1.6 | 7.8 | -5.1 | 1.5*
CCn1cc(C(=O)NCc2cccs2)c(=O)c2ccc(C)nc21 | . | . | -5.4 | . | .
CSc1ccc(/C=C(\C(=O)O)c2ccc(S(=O)(=O)N3CCCCC3)s2)cc1 | 7.2 | 43.6* | 8.0 | -9.8 | 0.3
O=C(O)C[C@H]1C[C@H]2c3cc(NC(=O)C4CCOCC4)ccc3O[C@H]2[C@H](CO)O1 | -3.1 | 1.7 | -1.8 | 0.1 | .
N#CC(C#N)=Cc1cccn1-c1ccc(C(=O)O)cc1 | 3.9 | 71.2* | 13.6 | 2.3 | 0.2
CO[C@@H]1CN(C)C(=O)c2cc(NC(=O)Nc3cccc(Cl)c3)ccc2OC[C@H](C)NC[C@@H]1C | 0.7 | -3.7 | 0.9 | 0.2 | -0.3
CN1CCN(C(=O)C[C@@H]2CC[C@@H]3[C@H](COc4ccc(NC(=O)c5ccc(F)c(F)c5)cc4C(=O)N3C)O2)CC1 | 2.0 | 1.9 | 4.0 | 1.0 | -0.1
COc1cc2c3nnc(-c4ccc(F)cc4)c-3cn(Cc3ccc(C)cc3)c2cc1OC | 2.2 | -2.0 | . | 3.3 | -0.1
C/C=C/c1cnc2c(c1)C(=O)N([C@@H](C)CO)C[C@H](C)[C@H](CN(C)S(=O)(=O)c1cn(C)cn1)O2 | -2.7 | -1.1 | 9.1 | 2.0 | -0.3
O=C(CC(C(=O)O)P(=O)(c1ccccc1)c1ccccc1)c1ccccc1 (stereo unspecified) | -2.9 | -0.8 | 2.0 | -5.4 | 43.0*
Fc1cccc(CN2C[C@@H]3N[C@H](C2)C3c2ccc(-c3ccccc3)cc2)c1 (stereo partly specified) | 2.5 | 0.8 | -10.6 | -2.3 | .
CCOc1ccccc1CNS(=O)(=O)c1cnc[nH]1 | -1.2 | -33.6 | 43.6* | -1.1 | 0.0
CC1CN(CCOCCSc2ccccc2)CC(C)O1 (stereo unspecified) | -3.2 | -1.6 | 4.0 | -2.3 | 43.4*
CCCNc1ncnc2[nH]ncc12 | 0.1 | -5.5 | 52.2 | 0.5 | -0.2
Cc1[nH]nc2c1C(c1cccs1)C1=C(CCCC1=O)N2 (stereo unspecified) | -4.5 | -0.7 | 7.6 | 1.8 | 43.0*
O=C1N/C(=N/O)S/C1=C/c1cccc([N+](=O)[O-])c1 | -0.6 | 1.6 | -3.5 | -0.7 | 44.5*
CC1=NS(=O)(=O)NC(C)(C)C1 | -1.6 | -4.3 | 52.5* | -1.0 | 0.0
Fc1ccc(N=C2NN=C(c3cc(F)ccc3F)CS2)cc1 | 5.6 | -0.5 | 5.2 | 0.9 | 0.2
CCOc1ncccc1C(=O)OCC(=O)c1cccs1 | 1.2 | 9.8 | 49.8* | -1.7 | 0.0
SMILES | SIRT5 inh | Casp6 inh | INS-1E GSIS act | ERAP1 inh | FGF22 binding
CN(C)CCCNC(=O)[C@H]1[C@H](CO)[C@H]2Cn3c(cccc3=O)[C@@H]1N2CC1CC1 | -0.5 | 1.0 | 3.2 | -0.1 | 0.0
Cc1oc(-c2ccccc2)cc1C(=O)Nc1cccc(/C=C\C(=O)O)c1 | -1.9 | 3.0 | -8.3 | -29.1 | 43.5*
C=CCNc1nc(Nc2cc(Cl)ccc2OC)nc(OC)n1 | 0.6 | 39.4* | . | -2.5 | 0.3
Cc1ccc(-n2sc3ccccc3c2=O)cc1S(=O)(=O)N1CCCCC1 | -6.1 | -1.0 | . | 3.5 | 0.0
CC1=NOC(=O)/C1=C\c1ccc(-c2ccc(Br)cc2)o1 | -2.2 | 0.9 | -1.1 | 0.8 | .
Cc1ccc(S(=O)(=O)Nc2ccc3c(c2)C(=O)N([C@H](C)CO)C[C@H](C)[C@@H](CN(C)S(=O)(=O)c2ccc(C)cc2)OCCCC[C@H](C)O3)cc1 | 0.9 | -4.0 | -15.3 | -2.5 | -0.3
O=C(C[C@H]1C[C@@H]2c3cc(NC(=O)C4CCC4)ccc3O[C@@H]2[C@H](CO)O1)NCc1cc(F)ccc1F | 3.4 | -1.1 | -1.3 | 0.6 | -0.5
C[C@@H]1CCCCO[C@@H](CN(C)CC2CCCCC2)[C@H](C)CN([C@@H](C)CO)C(=O)c2cc(NS(=O)(=O)c3ccc(F)cc3)ccc2O1 | 8.8 | 2.2 | -0.7 | -1.9 | 0.0
CC(=O)N1CCN(c2nnc(-c3ccc(C)cc3)c3ccccc23)CC1 | -10.6 | 1.6 | 40.9* | -0.2 | -0.2
COc1cc(/C=C/C(=O)O)cc(S(=O)(=O)Nc2cc(Cl)c(Cl)cc2Cl)c1OC | 17.3* | 0.4 | -3.0 | -3.9 | .
COC(=O)c1ccc(CN2CCCC(CNC(=O)Cc3ccc(OC)cc3)C2)cc1 (stereo unspecified) | -0.2 | -1.1 | . | -0.6 | -0.2
Cc1noc(C)c1NC(=O)N(C)C[C@H]1Oc2cc(C#CCN(C)C)ccc2S(=O)(=O)N([C@@H](C)CO)C[C@H]1C | -3.1 | 3.1 | 8.3 | -0.3 | -0.4
Cc1cc(C(=O)Nc2cccc3c2O[C@H](CN(C)C(=O)Nc2ccccc2)[C@H](C)CN([C@@H](C)CO)C3=O)n(C)n1 | 3.9 | 1.0 | 0.3 | 1.4 | -0.1
Cc1ccc(C(=O)Nc2nc(-c3ccccc3)c(-c3ccccc3)o2)cc1 | . | . | -6.9 | . | .
C[N+]12CCCCC1C(COC(=O)c1ccc3c(c1)OCO3)CCC2 (stereo unspecified) | 0.4 | -17.3 | 6.8 | 30.6* | .
O=C(Cc1ccc([N+](=O)[O-])cc1)Nc1cc(C(F)(F)F)cc(C(F)(F)F)c1 | -4.2 | -0.7 | -0.6 | 5.3 | 0.2
Cc1nc(N2CCOCC2)c2c3c(sc2n1)CCC3 | 3.2 | -3.0 | 25.1 | 3.5 | 0.1
COc1ccc(-c2nnn(Cc3nc(N)nc(N4CCOCC4)n3)n2)cc1OC | . | . | 96.4* | . | .
